Measurements reported in PubChem BioAssay (NCI).
The panel holds about 83,000 compounds, 20% with a hit somewhere; the sample as a whole holds those more often.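 Step 1: grow cells in 96-well plates. Step 2: add test compound at a single concentration. Step 3: incubate 48 h. Step 4: record percent growth.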 Calls of active or inactive are those of the source. The calls were made as follows: active = growth percent below 10; inactive = the rest.

What was measured:
Assay in all cases: NCI-60 one-dose screen, 48 h (100 = growth as untreated, 0 = no growth, -100 = all killed)
Conditions in all cases: 10 µM unless noted
HCT-15 colon = system: HCT-15 colon
HT29 colon = system: HT29 colon
SNB-75 CNS = system: SNB-75 CNS
SNB-19 CNS = system: SNB-19 CNS
U251 CNS = system: U251 CNS
PC-3 prostate = system: PC-3 prostate
SK-MEL-5 melanoma = system: SK-MEL-5 melanoma
LOX IMVI melanoma = system: LOX IMVI melanoma
SK-MEL-28 melanoma = system: SK-MEL-28 melanoma
SK-MEL-2 melanoma = system: SK-MEL-2 melanoma
EKVX NSCLC = system: EKVX NSCLC
SN12C renal = system: SN12C renal
UO-31 renal = system: UO-31 renal
TK-10 renal = system: TK-10 renal
CAKI-1 renal = system: CAKI-1 renal
CCRF-CEM leukemia = system: CCRF-CEM leukemia
MOLT-4 leukemia = system: MOLT-4 leukemia
ACHN renal = system: ACHN renal
A498 renal = system: A498 renal

Measured: growth

CCN(Cc1ccccc1)c1ccc(C=O)cc1
inactive: HCT-15 colon 91% | HT29 colon 107% | SNB-75 CNS 82.1% | SNB-19 CNS 99.2% | U251 CNS 92% | PC-3 prostate 75.3% | SK-MEL-5 melanoma 98.9% | LOX IMVI melanoma 91% | SK-MEL-28 melanoma 115% | SK-MEL-2 melanoma 98.3% | EKVX NSCLC 106% | SN12C renal 96.7% | UO-31 renal 74.6% | TK-10 renal 64.2% | CAKI-1 renal 88% | CCRF-CEM leukemia 45.5% | MOLT-4 leukemia 97.2%

Fc1ccc2c(-c3cncn3CCc3ccccc3)c[nH]c2c1
inactive: HCT-15 colon 95.7% | HT29 colon 85.4% | SNB-75 CNS 47.7% | SNB-19 CNS 85.1% | U251 CNS 91.9% | PC-3 prostate 86.8% | SK-MEL-5 melanoma 90.2% | LOX IMVI melanoma 94.8% | SK-MEL-28 melanoma 98.8% | SK-MEL-2 melanoma 94.1% | EKVX NSCLC 79.4% | SN12C renal 77% | UO-31 renal 68.1% | TK-10 renal 135% | ACHN renal 96.7% | A498 renal 64.1% | CCRF-CEM leukemia 79.4% | MOLT-4 leukemia 91.2%

O=C1Nc2cc(-c3ccc(NC(=O)c4ccccc4)cc3)ccc2/C1=C/c1ccc[nH]1
inactive: HCT-15 colon 87.9% | HT29 colon 109% | SNB-75 CNS 99% | SNB-19 CNS 98.8% | U251 CNS 90.2% | PC-3 prostate 101% | SK-MEL-5 melanoma 103% | LOX IMVI melanoma 96.2% | SK-MEL-28 melanoma 119% | SK-MEL-2 melanoma 102% | EKVX NSCLC 51.1% | SN12C renal 101% | UO-31 renal 71.6% | TK-10 renal 113% | ACHN renal 95.8% | CCRF-CEM leukemia 92.4% | MOLT-4 leukemia 92.8%

COc1ccc(C(=O)C2C(C#N)C(C#N)C3C=Cc4ccccc4N32)cc1 (configuration not stated)
active: HT29 colon 8.8% | SNB-75 CNS -21.3% | A498 renal -9.53%
inactive: HCT-15 colon 16.9% | SNB-19 CNS 32.7% | U251 CNS 34.6% | PC-3 prostate 29.2% | SK-MEL-5 melanoma 15.2% | LOX IMVI melanoma 43.5% | SK-MEL-28 melanoma 57.6% | SK-MEL-2 melanoma 44.5% | EKVX NSCLC 56.7% | SN12C renal 32.7% | UO-31 renal 42% | TK-10 renal 91.9% | ACHN renal 44% | CAKI-1 renal 27.4% | CCRF-CEM leukemia 16.2% | MOLT-4 leukemia 37.5%

O=S(=O)(NCCNc1nccc(-c2c(-c3cccc(O)c3)nc3occn23)n1)c1ccc(Cl)cc1
inactive: HCT-15 colon 113% | HT29 colon 62.9% | SNB-75 CNS 109% | SNB-19 CNS 118% | U251 CNS 110% | PC-3 prostate 96.5% | SK-MEL-5 melanoma 52.2% | LOX IMVI melanoma 72.3% | SK-MEL-28 melanoma 48.2% | SK-MEL-2 melanoma 83.4% | EKVX NSCLC 125% | SN12C renal 100% | UO-31 renal 110% | TK-10 renal 143% | ACHN renal 98.5% | CAKI-1 renal 79.6% | CCRF-CEM leukemia 106% | MOLT-4 leukemia 103%

COc1ccc(/C=C/c2nc(Nc3ccc(Cl)cc3)c3ccccc3n2)cc1
active: CCRF-CEM leukemia 8.06%
inactive: HCT-15 colon 34.8% | HT29 colon 48.3% | SNB-75 CNS 61.7% | SNB-19 CNS 64.4% | U251 CNS 45.7% | PC-3 prostate 54.5% | SK-MEL-5 melanoma 69.7% | LOX IMVI melanoma 18.4% | SK-MEL-28 melanoma 90.2% | SK-MEL-2 melanoma 89.2% | EKVX NSCLC 81.8% | SN12C renal 38.5% | UO-31 renal 34.3% | TK-10 renal 70.8% | ACHN renal 49.4% | CAKI-1 renal 56.5% | A498 renal 16.6% | MOLT-4 leukemia 32.1%

COc1cc(CC(=O)n2ncc3ccc(N)cc32)cc(OC)c1OC
inactive: HCT-15 colon 88.2% | HT29 colon 109% | SNB-75 CNS 87.3% | SNB-19 CNS 101% | U251 CNS 98.4% | PC-3 prostate 88.2% | SK-MEL-5 melanoma 92.9% | SK-MEL-28 melanoma 99.9% | SK-MEL-2 melanoma 98% | EKVX NSCLC 91.8% | SN12C renal 107% | UO-31 renal 70.2% | TK-10 renal 108% | ACHN renal 94.9% | CAKI-1 renal 85.9% | A498 renal 97.4% | CCRF-CEM leukemia 101%

COC(=O)C(OC(C)=O)C(OC(C)=O)c1ccc(OC)c(OC)c1 (configuration not stated)
inactive: HCT-15 colon 97.8% | HT29 colon 97.2% | SNB-75 CNS 96.4% | SNB-19 CNS 103% | U251 CNS 97.5% | PC-3 prostate 81.5% | SK-MEL-5 melanoma 97.7% | LOX IMVI melanoma 90% | SK-MEL-28 melanoma 102% | SK-MEL-2 melanoma 96.5% | EKVX NSCLC 107% | SN12C renal 101% | TK-10 renal 115% | ACHN renal 104% | CAKI-1 renal 101% | CCRF-CEM leukemia 94.9% | MOLT-4 leukemia 85.5%

Cc1nn(-c2ccccc2)c(Cl)c1/C=C/C(=O)c1ccc(F)cc1
active: CCRF-CEM leukemia 4.52%
inactive: HCT-15 colon 73.9% | HT29 colon 91.1% | SNB-75 CNS 97.9% | SNB-19 CNS 87% | U251 CNS 75.9% | PC-3 prostate 78.7% | SK-MEL-5 melanoma 91.7% | LOX IMVI melanoma 76.5% | SK-MEL-28 melanoma 105% | SK-MEL-2 melanoma 92.8% | EKVX NSCLC 93.1% | SN12C renal 88.9% | UO-31 renal 79.1% | ACHN renal 97.5% | CAKI-1 renal 95.9% | A498 renal 81.5% | MOLT-4 leukemia 20.7%

CC1(C)c2[nH]c3ccccc3c2C[C@]2(C)[C@H]3C(=O)C=C4[C@@H]5C[C@@](C)(C(N)=O)CC[C@]5(C)CC[C@@]4(C)[C@]3(C)CC[C@@H]12
inactive: HCT-15 colon 65.8% | HT29 colon 56.3% | SNB-75 CNS 89.3% | SNB-19 CNS 78.6% | U251 CNS 70.4% | PC-3 prostate 42.1% | SK-MEL-5 melanoma 72% | LOX IMVI melanoma 83% | SK-MEL-28 melanoma 93.3% | SK-MEL-2 melanoma 81.8% | EKVX NSCLC 68.4% | SN12C renal 72% | UO-31 renal 42.6% | TK-10 renal 70.5% | ACHN renal 76.7% | CAKI-1 renal 82.8% | CCRF-CEM leukemia 66.7% | MOLT-4 leukemia 32.6%

COc1ccc2c(c1)oc1c(C)c3c(c(C)c12)C(=O)N(N)C3=O
active: HT29 colon 6.15% | SNB-75 CNS -55.9% | SK-MEL-5 melanoma 4.46% | UO-31 renal -45.8% | TK-10 renal -4.02% | ACHN renal -23.7% | A498 renal -7.39%
inactive: HCT-15 colon 41.9% | SNB-19 CNS 46.2% | U251 CNS 13.6% | PC-3 prostate 54.1% | LOX IMVI melanoma 43.4% | SK-MEL-28 melanoma 51% | SK-MEL-2 melanoma 93% | EKVX NSCLC 49.1% | SN12C renal 38.7% | CAKI-1 renal 34.2% | CCRF-CEM leukemia 55.8% | MOLT-4 leukemia 17.4%

CN1[C@@H]2CC[C@H]1/C(=C\c1ccccc1)C(=O)/C2=C/c1ccccc1
inactive: HCT-15 colon 27.9% | HT29 colon 10.9% | SNB-75 CNS 26.4% | SNB-19 CNS 47.1% | U251 CNS 16.6% | PC-3 prostate 36.8% | SK-MEL-5 melanoma 43.9% | LOX IMVI melanoma 19.7% | SK-MEL-28 melanoma 70.9% | SK-MEL-2 melanoma 60.7% | EKVX NSCLC 69.4% | SN12C renal 36.8% | UO-31 renal 55.4% | TK-10 renal 74.9% | ACHN renal 42% | A498 renal 71.7% | CCRF-CEM leukemia 16.1% | MOLT-4 leukemia 14.9%

CC(=O)N1c2ccccc2NC2=C(C(=O)NC2(C)C)C1c1ccco1 (configuration not stated)
inactive: HCT-15 colon 93.1% | HT29 colon 92.5% | SNB-75 CNS 73.5% | SNB-19 CNS 81.2% | U251 CNS 96.5% | PC-3 prostate 54.6% | SK-MEL-5 melanoma 64.6% | LOX IMVI melanoma 86.4% | SK-MEL-28 melanoma 75.2% | SK-MEL-2 melanoma 84.2% | EKVX NSCLC 95.8% | SN12C renal 99.1% | UO-31 renal 85.2% | TK-10 renal 98.4% | ACHN renal 107% | CAKI-1 renal 90.3% | CCRF-CEM leukemia 80.6% | MOLT-4 leukemia 96.5%

CCN(CC)CCn1c(=O)c2cc(OC)c(OC)cc2c2ccc3cc4c(cc3c21)OCO4
inactive: HCT-15 colon 54.7% | HT29 colon 17.1% | SNB-75 CNS 47.9% | SNB-19 CNS 27.1% | U251 CNS 22.7% | PC-3 prostate 48% | SK-MEL-5 melanoma 36.1% | SK-MEL-28 melanoma 53.4% | SK-MEL-2 melanoma 93.2% | EKVX NSCLC 83.9% | SN12C renal 32.9% | TK-10 renal 67.6% | ACHN renal 10.2% | CAKI-1 renal 17.3%
active: LOX IMVI melanoma -42.2% | CCRF-CEM leukemia 2.85% | MOLT-4 leukemia -9.32%

CCOC(=O)c1cc(C#N)n2ccc3ccccc3c12
inactive: HCT-15 colon 96.6% | HT29 colon 101% | SNB-75 CNS 76.2% | SNB-19 CNS 92.7% | U251 CNS 96.9% | PC-3 prostate 102% | SK-MEL-5 melanoma 97.4% | LOX IMVI melanoma 95.7% | SK-MEL-28 melanoma 106% | SK-MEL-2 melanoma 106% | EKVX NSCLC 90.9% | SN12C renal 94.5% | UO-31 renal 101% | TK-10 renal 91.3% | ACHN renal 109% | CAKI-1 renal 90.2% | A498 renal 88% | CCRF-CEM leukemia 98.8% | MOLT-4 leukemia 96.2%

CC(=O)OC[C@]12CC[C@@H](C(=O)CBr)[C@@H]1[C@H]1CC[C@@H]3[C@@]4(C)CC[C@H](OC(C)=O)C(C)(C)[C@@H]4CC[C@@]3(C)[C@]1(C)CC2
active: LOX IMVI melanoma -69.6% | CCRF-CEM leukemia -17.4% | MOLT-4 leukemia -5.01%
inactive: HCT-15 colon 97.1% | HT29 colon 91.8% | SNB-75 CNS 84.4% | SNB-19 CNS 114% | U251 CNS 96.7% | PC-3 prostate 75.8% | SK-MEL-5 melanoma 75.1% | SK-MEL-28 melanoma 99.8% | SK-MEL-2 melanoma 92.3% | EKVX NSCLC 107% | SN12C renal 87% | UO-31 renal 90.7% | TK-10 renal 108% | CAKI-1 renal 77.4% | A498 renal 121%
